Tests used:
Conditions in all cases: Compound Concentration (nM):1000
TBK1 = system: TBK1
TEC = system: TEC
TESK1 = system: TESK1
TGFBR1 = system: TGFBR1
TGFBR2 = system: TGFBR2
TIE1 = system: TIE1
TIE2 = system: T1, TIE2
T1 construct: gene TEK

TLK1 = system: TLK1
TLK2 = system: TLK2
TNIK = system: TNIK
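Further: KINOMEscan scanMAX binding as percent activity remaining versus control; lower means stronger binding.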

COC(=O)Nc1nc2ccc(Oc3ccc(NC(=O)Nc4cc(C(F)(F)F)ccc4F)cc3)cc2s1.Cl [GW693917A]
Percent Control (TBK1): 69% | Percent Control (TEC): 78% | Percent Control (TESK1): 77% | Percent Control (TGFBR1): 100% | Percent Control (TGFBR2): 92% | Percent Control (TIE1): 3.1% | Percent Control (TIE2): 0.6% | Percent Control (TLK1): 87% | Percent Control (TLK2): 100% | Percent Control (TNIK): 74%

C[C@@H](Oc1cc(-n2cnc3ccc(OC4CCN(C)CC4)cc32)sc1C(N)=O)c1ccccc1Cl [GSK579289A]
Percent Control (TBK1): 67% | Percent Control (TEC): 99% | Percent Control (TESK1): 72% | Percent Control (TGFBR1): 100% | Percent Control (TGFBR2): 100% | Percent Control (TIE1): 52% | Percent Control (TIE2): 69% | Percent Control (TLK1): 81% | Percent Control (TLK2): 77% | Percent Control (TNIK): 75%

CC(C)COC(=O)c1ccc2c(c1)/C(=C/Nc1ccc(S(N)(=O)=O)cc1)C(=O)N2 [GW416981X]
Percent Control (TBK1): 17% | Percent Control (TEC): 100% | Percent Control (TESK1): 100% | Percent Control (TGFBR1): 100% | Percent Control (TGFBR2): 42% | Percent Control (TIE1): 100% | Percent Control (TIE2): 100% | Percent Control (TLK1): 100% | Percent Control (TLK2): 95% | Percent Control (TNIK): 58%

COc1ccccc1-c1cc(/C=C2\C(=O)Nc3ncc(Br)cc32)cc(Br)c1O [GW442130X]
Percent Control (TBK1): 100% | Percent Control (TEC): 100% | Percent Control (TESK1): 100% | Percent Control (TGFBR1): 100% | Percent Control (TGFBR2): 87% | Percent Control (TIE1): 100% | Percent Control (TIE2): 95% | Percent Control (TLK1): 100% | Percent Control (TLK2): 100% | Percent Control (TNIK): 71%

Nc1ncnc2occ(-c3ccc(NC(=O)Nc4cc(C(F)(F)F)ccc4F)cc3)c12 [GW770249X]
Percent Control (TBK1): 100% | Percent Control (TEC): 100% | Percent Control (TESK1): 100% | Percent Control (TGFBR1): 100% | Percent Control (TGFBR2): 100% | Percent Control (TIE1): 2.6% | Percent Control (TIE2): 3.8% | Percent Control (TLK1): 100% | Percent Control (TLK2): 100% | Percent Control (TNIK): 59%

C/C(Nc1ccc(S(N)(=O)=O)cc1)=C1/C(=O)Nc2ccccc21 [GW335962X]
Percent Control (TBK1): 75% | Percent Control (TEC): 100% | Percent Control (TESK1): 100% | Percent Control (TGFBR1): 88% | Percent Control (TGFBR2): 100% | Percent Control (TIE1): 100% | Percent Control (TIE2): 100% | Percent Control (TLK1): 94% | Percent Control (TLK2): 65% | Percent Control (TNIK): 18%

CCS(=O)(=O)c1ccc(OC)c(Nc2ncc(-c3cccc(OC)c3)o2)c1 [GW580509X]
Percent Control (TBK1): 100% | Percent Control (TEC): 100% | Percent Control (TESK1): 100% | Percent Control (TGFBR1): 81% | Percent Control (TGFBR2): 46% | Percent Control (TIE1): 49% | Percent Control (TIE2): 100% | Percent Control (TLK1): 100% | Percent Control (TLK2): 99% | Percent Control (TNIK): 75%

COc1cc(C=NNc2ncnc3c2cnn3-c2ccccc2)ccc1O [GW513184X]
Percent Control (TBK1): 95% | Percent Control (TEC): 90% | Percent Control (TESK1): 100% | Percent Control (TGFBR1): 79% | Percent Control (TGFBR2): 100% | Percent Control (TIE1): 74% | Percent Control (TIE2): 65% | Percent Control (TLK1): 100% | Percent Control (TLK2): 100% | Percent Control (TNIK): 84%

NS(=O)(=O)c1ccc(Nc2ncc(-c3ccccc3)o2)cc1 [GW572399X]
Percent Control (TBK1): 100% | Percent Control (TEC): 99% | Percent Control (TESK1): 100% | Percent Control (TGFBR1): 100% | Percent Control (TGFBR2): 100% | Percent Control (TIE1): 100% | Percent Control (TIE2): 100% | Percent Control (TLK1): 63% | Percent Control (TLK2): 47% | Percent Control (TNIK): 52%

CC1=C(C(=O)Nc2ccc3[nH]ncc3c2)C(c2ccc(Cl)c(Cl)c2)CC(=O)N1 (centres unmarked) [GSK299115A]
Percent Control (TBK1): 92% | Percent Control (TEC): 92% | Percent Control (TESK1): 100% | Percent Control (TGFBR1): 100% | Percent Control (TGFBR2): 100% | Percent Control (TIE1): 90% | Percent Control (TIE2): 100% | Percent Control (TLK1): 84% | Percent Control (TLK2): 90% | Percent Control (TNIK): 100%

Cl.O=S1CCN(Cc2ccc(-c3ccc4ncnc(Nc5ccc(OCc6ccccc6)c(F)c5)c4c3)o2)CC1 [GW576924A]
Percent Control (TBK1): 100% | Percent Control (TEC): 100% | Percent Control (TESK1): 100% | Percent Control (TGFBR1): 100% | Percent Control (TGFBR2): 100% | Percent Control (TIE1): 100% | Percent Control (TIE2): 100% | Percent Control (TLK1): 100% | Percent Control (TLK2): 100% | Percent Control (TNIK): 100%

CC1=C(C(=O)Nc2ccc3[nH]ncc3c2)C(c2ccc3ccccc3c2)CC(=O)N1 (centres unmarked) [GSK270822A]
Percent Control (TBK1): 81% | Percent Control (TEC): 90% | Percent Control (TESK1): 99% | Percent Control (TGFBR1): 85% | Percent Control (TGFBR2): 100% | Percent Control (TIE1): 80% | Percent Control (TIE2): 96% | Percent Control (TLK1): 89% | Percent Control (TLK2): 100% | Percent Control (TNIK): 85%

COc1cccc(-n2ncc3c(N/N=C/c4ccncc4)ncnc32)c1 [GW784752X]
Percent Control (TBK1): 100% | Percent Control (TEC): 100% | Percent Control (TESK1): 85% | Percent Control (TGFBR1): 36% | Percent Control (TGFBR2): 100% | Percent Control (TIE1): 100% | Percent Control (TIE2): 100% | Percent Control (TLK1): 89% | Percent Control (TLK2): 93% | Percent Control (TNIK): 97%

O=C(Nc1n[nH]c2nc(-c3ccc(O)cc3)c(Br)cc12)C1CC1 [SB-725317]
Percent Control (TBK1): 86% | Percent Control (TEC): 100% | Percent Control (TESK1): 100% | Percent Control (TGFBR1): 100% | Percent Control (TGFBR2): 100% | Percent Control (TIE1): 100% | Percent Control (TIE2): 100% | Percent Control (TLK1): 100% | Percent Control (TLK2): 100% | Percent Control (TNIK): 72%

Cl.O=C(O[C@H]1CN[C@H](C#Cc2cc3ncnc(Nc4ccc5c(cnn5Cc5ccccc5)c4)c3s2)C1)N1CCOCC1 [GSK200398A]
Percent Control (TBK1): 100% | Percent Control (TEC): 100% | Percent Control (TESK1): 96% | Percent Control (TGFBR1): 97% | Percent Control (TGFBR2): 100% | Percent Control (TIE1): 100% | Percent Control (TIE2): 100% | Percent Control (TLK1): 80% | Percent Control (TLK2): 72% | Percent Control (TNIK): 96%

COc1ccc2c(-c3ccnc(Nc4cccc(OC(F)(F)F)c4)n3)cnn2n1 [GW810372X]
Percent Control (TBK1): 80% | Percent Control (TEC): 100% | Percent Control (TESK1): 70% | Percent Control (TGFBR1): 100% | Percent Control (TGFBR2): 52% | Percent Control (TIE1): 100% | Percent Control (TIE2): 100% | Percent Control (TLK1): 100% | Percent Control (TLK2): 84% | Percent Control (TNIK): 100%

CCS(=O)(=O)c1ccc(OC)c(Nc2ncc(-c3cccc(F)c3)o2)c1 [GW621970X]
Percent Control (TBK1): 100% | Percent Control (TEC): 100% | Percent Control (TESK1): 89% | Percent Control (TGFBR1): 100% | Percent Control (TGFBR2): 52% | Percent Control (TIE1): 69% | Percent Control (TIE2): 100% | Percent Control (TLK1): 100% | Percent Control (TLK2): 86% | Percent Control (TNIK): 82%

COc1cc2ncn(-c3cc(O[C@H](C)c4ccccc4Cl)c(C(N)=O)s3)c2cc1OC [GSK237701A]
Percent Control (TBK1): 80% | Percent Control (TEC): 100% | Percent Control (TESK1): 100% | Percent Control (TGFBR1): 72% | Percent Control (TGFBR2): 100% | Percent Control (TIE1): 13% | Percent Control (TIE2): 97% | Percent Control (TLK1): 96% | Percent Control (TLK2): 98% | Percent Control (TNIK): 99%

NS(=O)(=O)c1ccc(N/N=C2\C(=O)Nc3ccc(Cl)cc32)cc1 [GW280670X]
Percent Control (TBK1): 100% | Percent Control (TEC): 100% | Percent Control (TESK1): 100% | Percent Control (TGFBR1): 100% | Percent Control (TGFBR2): 100% | Percent Control (TIE1): 100% | Percent Control (TIE2): 100% | Percent Control (TLK1): 100% | Percent Control (TLK2): 100% | Percent Control (TNIK): 47%

COc1cc2ncnc(Nc3ccc4c(cnn4Cc4ccccc4)c3)c2cc1OC.Cl [GW282449A]
Percent Control (TBK1): 100% | Percent Control (TEC): 83% | Percent Control (TESK1): 100% | Percent Control (TGFBR1): 100% | Percent Control (TGFBR2): 100% | Percent Control (TIE1): 100% | Percent Control (TIE2): 100% | Percent Control (TLK1): 100% | Percent Control (TLK2): 100% | Percent Control (TNIK): 100%

Reference: publication PMC7826789 (International Journal of Molecular Sciences, 2021)
